According to PubChem BioAssay (EPA / NIEHS):
Several values for one entry are separate records, joined by “and”; a condition that tells them apart may be missing. Equal entries are not always repeated. Results filed as inconclusive are left out. Some compounds were tested as several samples or in several runs, with calls that do not always agree. Activity calls are given as the source filed them. The calls were made as follows, unless noted: active = hit-call score of the fitted dose curve at least 0.9, where 1 is the maximum; inactive = score below 0.9.

Key:
[1] = CCTE_Shafer_MEA_dev_per_network_spike_spike_percent: CCTE's Neural Network Formation Assay for Percent of Spikes in a Network Spike, Shafer Lab (AID 2284054)
In short: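 Primary rat cortical neurons on 16-electrode MEA wells (PEI-coated, laminin at plating), exposed from day 0 with renewal at DIV 5 and 9; spikes within 0.05 s of network-spike peaks over total spikes, AUC across days 5, 7, 9, 12.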

[2] = CCTE_Shafer_MEA_dev_LDH: CCTE's Lactate Dehydrogenase Assay for Cytotoxicity in the Neural Network Formation Assay, Shafer Lab (AID 2284068; active = hit-call score of the fitted dose curve at least 0.9, where 1 is the maximum;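 also: exposure for twelve days from plating with re-dosing on DIV 5 and 9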)
In short: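 Developing rat cortical networks on MEA plates are exposed to compound for 12 days from plating. LDH activity is measured spectrophotometrically, with DMSO as baseline.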

[3] = CCTE_Shafer_MEA_dev_AB: CCTE's Alamar Blue Assay for Cytotoxicity in the Neural Network Formation Assay, Shafer Lab (AID 2284083; active = hit-call score of the fitted dose curve at least 0.9, where 1 is the maximum;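 also: resazurin reduction fluorescence as viability of cultured neurons; twelve days of exposure from plating with re-dosing on DIV 5 and 9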)
In short: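 Cytotoxicity companion to the developmental MEA: primary rat cortical neurons, 12-day exposure starting day 0, compound refreshed DIV 5 and 9; resazurin fluorescence, fitted against DMSO vehicle.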

[4] = CCTE_Shafer_MEA_dev_mutual_information_norm: CCTE's Neural Network Formation Assay for Mutual Information Normalization, Shafer Lab (AID 2284091);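 as to AC50: mutual information between electrodes summarised as area under curve across four recording days; potency is for a decrease in mutual information relative to DMSO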
In short: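 Rat cortical cultures, 48-well MEA, continuous exposure DIV 0–12 with full media/compound change DIV 5 and 9. Readout: inter-electrode mutual information, AxIS adaptive spike detection; AUC across DIV 5/7/9/12 recordings; DMSO baseline, negative fitting direction.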

[5] = CCTE_Shafer_MEA_dev_correlation_coefficient_mean: CCTE's Neural Network Formation Assay for Mean Correlation Coefficient, Shafer Lab (AID 2284093);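 as to AC50: well mean pairwise spike train correlation integrated as AUC over recording days 5 to 12; potency fitted for loss of correlation relative to DMSO vehicle wells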
In short: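 Extracellular firing from rat cortical networks on 48-well MEAs, DMSO-referenced, negative fitting direction. Compound present from plating to DIV12; mean pairwise correlation per well integrated over DIV5–12 recordings by trapezoidal AUC.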

[6] = UKN2_HCS_IMR90_neural_migration: University of Konstanz (UKN) Leist Lab Neural Crest Cell Migration Assay in human induced IMR90 Pluripotent Stem Cells (UKN2) (AID 2284204); settings: actives raise or lower the signal
In short: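 iPSC-derived IMR90 neural crest cells on PLO/laminin/fibronectin were seeded around silicone stoppers; after stopper removal, migration in N2-S medium with EGF and FGF ran 24 h before 24 h chemical exposure. Calcein-AM/Hoechst high-content imaging; bidirectional fit versus DMSO.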

[7] = IUF_NPC1b_proliferation_BrdU_72hr: Leibniz Research Institute for Environmental Medicine (IUF) 72-hour Neural Progenitor Cell Bromodeoxyuridine (BrdU) Proliferation Assay (NPC1b) (AID 2284207)
In short: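 hNPC spheres (primary, GW 16-19 fetal cortex), single sphere/well, EGF+FGF medium; 72 h compound, no renewal; BrdU pulse last 16 h; luminescent ELISA; activity vs DMSO baseline; growth-factor withdrawal as positive control.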

[8] = IUF_NPC1a_proliferation_area_72hr: Leibniz Research Institute for Environmental Medicine (IUF) 72-hour Neural Progenitor Cell Proliferation Area Assay (NPC1a) (AID 2284208)
In short: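 Measured in 3D suspension: each well held one primary hNPC sphere grown with EGF and FGF at pH 7.2-7.6. Compound stayed on for 72 h, then area was imaged; spheres lacking growth factors defined reduced proliferation.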

[9] = IUF_NPC1_viability_72hr: Viability Assessment at 72 hours in the Leibniz Research Institute for Environmental Medicine (IUF) Neural Progenitor Cell Proliferation Assay (NPC1) (AID 2284209)
In short: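 Human fetal-cortex neural progenitor spheres (0.25–0.35 mm, one per well) grown in EGF/FGF proliferation medium at 37C, pH 7.2-7.6, exposed 72 h without renewal; viability read as alamar blue resazurin-to-resorufin fluorescence relative to DMSO.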

[10] = CCTE_Mundy_HCI_Cortical_Synap_Neur_Matur_NeuriteSpotCountPerNeuriteLength: CCTE's Synaptogenesis and Neurite Maturation Assay in rat cortical cells for Neurite Spot Count per Neurite Length, Mundy Lab (AID 2284210)
In short: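 Rat primary cortical cultures, glia arrested with AraC at DIV 5, were dosed with media change at DIV 7 and fixed at DIV 12. Synaptophysin puncta per MAP2-labelled neurite length were quantified by high-content imaging versus DMSO.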

[11] = CCTE_Mundy_HCI_Cortical_NOG_NeuriteCount: CCTE's Neurite Outgrowth Assay in rat cortical cells for Neurite Count, Mundy Lab (AID 2284212);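 also: cells fixed about two days after chemical exposure began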
In short: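 Neurite number per cell from high-content imaging of betaIII-tubulin immunostaining, with Hoechst nuclear counterstain.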

[12] = CCTE_Mundy_HCI_Cortical_Synap_Neur_Matur_NeuriteLength: CCTE's Synaptogenesis and Neurite Maturation Assay in rat cortical cells for Neurite Length, Mundy Lab (AID 2284214)
In short: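 Rat primary cortical cells were plated, treated with AraC at DIV 5 to arrest glial growth, then chemical-dosed with media change at DIV 7 through DIV 12. Fixed cells stained for MAP2, synaptophysin and Hoechst; neurite length quantified by high-content imaging.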

[13] = CCTE_Mundy_HCI_Cortical_Synap_Neur_Matur_NeuriteSpotCountPerNeuron: CCTE's Synaptogenesis and Neurite Maturation Assay in rat cortical cells for Neurite Spot Count per Neuron Count, Mundy Lab (AID 2284215)
In short: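 Developing rat cortical neurons, with glia suppressed by AraC, are exposed to chemicals from DIV 7 to DIV 12. Automated fluorescence imaging of MAP2-labelled neurites and synaptophysin puncta yields a count per neuron, normalised against DMSO wells.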

[14] = UKN5_HCS_SBAD2_cell_viability: Viability Assessment in the University of Konstanz (UKN) Leist Lab Neurite Outgrowth Assay in human iPSC-derived immature Dorsal Root Ganglia Neurons (UKN5) (AID 2284056)
In short: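 iPSC-derived immature peripheral neurons (SBAD2) seeded on Matrigel with CHIR99021, SU5402 and DAPT, dosed 1 h later for 24 h. Viability from Hoechst H-33342 and calcein-AM live staining, high-content imaging; bidirectional fit versus DMSO.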

[15] = UKN5_HCS_SBAD2_neurite_outgrowth: University of Konstanz (UKN) Leist Lab Neurite Outgrowth Assay in human iPSC-derived immature Dorsal Root Ganglia Neurons (UKN5) (AID 2284070); settings: actives raise or lower the signal
In short: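 Human iPSC-derived immature DRG neurons (SBAD2) on Matrigel with CHIR99021 (1.5 uM), SU5402 (5 uM), DAPT (5 uM); compounds added 1 h post-seeding for 24 h. Calcein-AM neurite area imaged; bidirectional fit vs DMSO.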

[16] = CCTE_Shafer_MEA_acute_LDH: CCTE's Lactate Dehydrogenase Assay for Cytotoxicity in the Neural Acute Assay, Shafer Lab (AID 2284086; active = hit-call score of the fitted dose curve at least 0.9, where 1 is the maximum;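 also: active means LDH release rises above DMSO vehicle level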)
In short: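 Primary rat cortical neurons on 48-well MEA plates, treated on day 13 or 15 post-plating. After the 40-min recording with compound, medium LDH release was read by absorbance at 490 nm. Gain of signal was fitted against DMSO negative control.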

[17] = UKN4_HCS_LUHMES_neurite_outgrowth: University of Konstanz (UKN) Leist Lab Neurite Outgrowth Assay in human LUHMES cells (UKN4) (AID 2284206); settings: actives raise or lower the signal
In short: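 LUHMES neuronal precursors differentiated 2 days, replated without cAMP/GDNF, then exposed to chemicals for 24 h. Neurite area imaged by high-content microscopy after calcein-AM staining; Hoechst H-33342 marks viability. Bidirectional fit versus DMSO.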

[18] = TAMU_PeakParms_SingleDonor1434_Chronotropy: Texas A&M University (TAMU) 1.5-hr Human Induced Pluripotent Stem Cell (iPSC)-derived Cardiomyocytes Calcium (Ca+2) Flux Assay for Cardiotoxicity: Chronotropy (changes in peak frequency) (AID 2284217); settings: actives raise or lower the signal
In short: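 Using fluorescent Ca2+ flux, average beats per second are measured in human iPSC-derived cardiomyocytes treated 90 min (0.5% DMSO vehicle, 0.2–100 uM). Non-beating data points are removed; activity is modeled in both directions relative to DMSO controls.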

[19] = CCTE_Shafer_MEA_acute_AB: CCTE's Alamar Blue Assay for Cytotoxicity in the Neural Acute Assay, Shafer Lab (AID 2284069; active = hit-call score of the fitted dose curve at least 0.9, where 1 is the maximum;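 also: active compounds lower the viability signal compared with DMSO wells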)
In short: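 Cytotoxicity endpoint for acute MEA exposures of primary rat cortical neurons on day 13 or 15. Resazurin reduction is read fluorescently at 544/590 nm, with DMSO as the negative-control baseline.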

Measured: AC50

COP(=O)(OC)OC=C(Cl)Cl
inactive: [2] | [4] | [5] | [6] | [7] | [10] | [11] | [12] | [13]
active: [1] 1.99 µM | [2] 3.8 µM | [3] 30.4 µM | [4] 0.378 µM | [5] 0.656 µM | [8] 14.2 µM | [9] 91.4 µM | [11] 77.3 µM | [13] 49 µM

ClC1C(Cl)C(Cl)C(Cl)C(Cl)C1Cl (stereo unspecified)
inactive: [1] | [14] | [2] | [15] | [3] | [16] | [4] | [5] | [6] | [17]
active: [18] 11.5 µM

COP(=S)(OC)Oc1ccc([N+](=O)[O-])cc1
inactive: [1] | [4] | [17] | [7] | [8] | [9] | [10]
active: [3] 24.3 µM | [5] 23 µM | [11] 23.4 µM | [12] 15 µM | [13] 15 µM

CNC(=O)/C=C(\C)OP(=O)(OC)OC
inactive: [19] | [16]

CC1(c2ccc(Oc3ccccc3)cc2)OC(=O)N(Nc2ccccc2)C1=O (stereo unspecified)
active: [1] 2.47 µM | [2] 3.28 µM | [3] 4.56 µM | [4] 1.34 µM | [5] 1.79 µM | [8] 39.6 µM | [10] 37.6 µM | [11] 55.8 µM | [12] 44.1 µM | [13] 24.1 µM
inactive: [6] | [7] | [9]

O=C(O)COc1ccc(Cl)cc1Cl
active: [2] 15 µM | [4] 12.1 µM | [7] 50.1 µM
not listed: [14] | [15] | [16] | [17] | [18] | [19]
inactive: all other assays above

C[C@H]1[C@H](c2ccc(Cl)cc2)SC(=O)N1C(=O)NC1CCCCC1
inactive: [16]

O=C(O)C(F)(F)C(F)(F)C(F)(F)C(F)(F)C(F)(F)C(F)(F)C(F)(F)F
active: [14] 768 µM | [15] 899 µM | [17] 78.1 µM | [7] 6.45 µM and 11.7 µM
not listed: [3] | [16] | [18] | [19]
inactive: all other assays above

CCC(C)Nc1c([N+](=O)[O-])cc(C(C)(C)C)cc1[N+](=O)[O-] (stereo unspecified)
inactive: [19]

CCC(C)(C)C(=O)OC1=C(c2ccc(Cl)cc2Cl)C(=O)OC12CCCCC2
not listed: [6] | [14] | [15] | [18]
inactive: all other assays above

CN1CSC(=S)N(C)C1
inactive: [18]

O=C1c2ccccc2C(=O)N1SC(Cl)(Cl)Cl
inactive: [16]
active: [19] 20 µM

CNC(=O)CSP(=S)(OC)OC
inactive: [4] | [7] | [8] | [9] | [10] | [11] | [12] | [13]
active: [1] 50 µM and 15 µM | [2] 66.6 µM and 24.2 µM | [3] 50 µM and 26.8 µM | [4] 50 µM | [5] 50 µM and 15 µM | [12] 50 µM | [13] 50 µM

Clc1ccccc1-c1nnc(-c2ccccc2Cl)nn1
inactive: [19] | [16]
